Screening data (PubChem)
Pf growth 48h: P. falciparum growth inhibition at 48 hours (one generation). P. falciparum luciferase growth in erythrocytes, 48 h. Potency, µM (highest dose often 28.7 µM), for inactives: at the highest dose activity change, negative = inhibition, hits mostly inhibitors. actives 5.9% (n = 310,000). AID 504832; note: % is set by controls: 0 for no effect and ±100 for the full control effect
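Luciferase-expressing P. falciparum in infected erythrocytes (2% hematocrit, 0.1% parasitemia final) in RPMI 1640/0.5% Albumax were exposed to compound for 48 hours at 37 C, 5% CO2; growth read as luminescence.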
AMA1 RON2 block: disrupts binding of P. falciparum AMA1 to RON2 | Potency, µM (highest dose often 58.2 µM), without a hit: top-dose activity change, negative = inhibition, usual class: inhibitors | AlphaScreen AMA1-biotinylated RON2 peptide binding | AID 720542 | actives 0.2% (n = 360,000);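 note: 0% = vehicle wells and -100% = peptide control; nearly all actives have a fitted effect of over 45% in size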
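AMA1 (3D7) with his tag at 25 nM final met compounds first, then biotinylated RON2 peptide at 25 nM; detection used donor plus acceptor beads, 10 µg/mL apiece, read by AlphaScreen after 30 min at room temperature.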
Pf growth 96h: inhibits malaria parasite growth, 96 h. Potency, µM (titrated, usually from 28.7 µM), for the others: top-dose activity change, negative = inhibition, actives largely listed as inhibitors. AID 504834. actives 6.9% (n = 320,000). P. falciparum luciferase reporter growth, 96 h; note: % is set by controls: 0 for no effect and ±100 for the full control effect
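Delayed-death screen, second-generation endpoint: infected erythrocytes, 2% hematocrit, 0.05% parasitemia final; 96 hours at 37 C, 5% CO2; luciferase detection reagent; luminescence decrease equals reduced growth.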
SARS PLpro yeast: inhibitors of SARS-CoV papain-like protease in yeast; actives 0.19% (n = 330,000); AID 485353; Potency, µM (highest dose often 32.9 µM), for the others: at the top dose activity, positive = growth rescue, actives largely listed as activators; S. cerevisiae expressing SARS-CoV PLpro, growth rescue; calls by dose curve; note: 0% is about no effect; nearly all actives have a fitted effect of over 55% in size
* = called active by the depositor; [ ] = dose if it differs, or a comment. Rows were chosen to be rich in hits. Some 9.4% of all compounds tested hit in one or more screens of this group. Unless noted, calls come from the whole dose curve; as a rule, active = well fitted curve in the direction sought with a large enough effect; inconclusive = small, poorly fitted or top-dose-only effect, or another doubt; inactive = no such curve, though single readings can be large; an effect the other way counts as inactive or inconclusive. Potency is the fitted concentration of half-maximal effect.

`COc1cccc(-c2nn(-c3ccccc3)cc2CNC(C)Cn2cncn2)c1` (stereo unspecified) gave Pf growth 48h 36%, AMA1 RON2 block -9%, Pf growth 96h 10µM* and SARS PLpro yeast 0%.
COc1cc(CNn2nnnc2N)ccc1OCc1c(Cl)cccc1Cl was read as Pf growth 48h inconclusive, AMA1 RON2 block -8%, Pf growth 96h 28% and SARS PLpro yeast -7%.
`Cc1ccc(S(=O)(=O)N2CCN(C(=O)N3CCCC3)CC2)cc1` gave Pf growth 48h -4%, AMA1 RON2 block 18%, Pf growth 96h -8% and SARS PLpro yeast -3%.
For O=C(NNc1nc2ccccc2s1)Nc1ccccc1 the results were Pf growth 48h 92%, AMA1 RON2 block -11%[2.32 µM], Pf growth 96h 175% and SARS PLpro yeast -16%.
`CC(=O)c1ccc(N2CCN(C(=O)CCCn3c(=O)[nH]c4ccc(Br)cc4c3=O)CC2)cc1` gave Pf growth 48h 10µM*, AMA1 RON2 block -6%, Pf growth 96h inconclusive and SARS PLpro yeast 0%.
For CCCn1c(C(C)Nc2nc(-c3ccc(Cl)c([N+](=O)[O-])c3)cs2)nc2ccccc21 (stereo unspecified) the results were Pf growth 48h 13µM*, AMA1 RON2 block 4%, Pf growth 96h 5.9µM* and SARS PLpro yeast -13%.
For O=C1Nc2cc(C(=O)NCCCN3CCCC3)ccc2S/C1=C\c1ccccc1 the results were Pf growth 48h 9.3µM*, AMA1 RON2 block -22%, Pf growth 96h -1% and SARS PLpro yeast -7%.
Screening CC1Oc2ccccc2N(CC(=O)Nc2ccc3c(c2)OCO3)C1=O (stereo unspecified) returned Pf growth 48h 21%, AMA1 RON2 block 3%, Pf growth 96h 23% and SARS PLpro yeast 2%.
For Cc1ccc(-n2c(=O)cc(NCc3cccnc3)[nH]c2=O)cc1 the results were Pf growth 48h 4%, AMA1 RON2 block -8%, Pf growth 96h 1.9µM* and SARS PLpro yeast 8%.
For CNC(=O)C(=O)Nc1nc(C23CC4CC(CC(C4)C2)C3)cs1 the results were Pf growth 48h -14%, AMA1 RON2 block 9%, Pf growth 96h inconclusive and SARS PLpro yeast 0%.
Screening CC1CCc2nn(CC(=O)Nc3ccc(F)cc3F)cc2C1 (stereo unspecified) returned Pf growth 48h 12%, AMA1 RON2 block 14%, Pf growth 96h 2.9µM* and SARS PLpro yeast -9%.
Screening O=C(O)c1cc(Nc2nc(N3CCOCC3)nc(N3CCOCC3)n2)ccc1Cl returned Pf growth 48h -8%, AMA1 RON2 block -9%, Pf growth 96h -8% and SARS PLpro yeast -14%.
`CNC(=O)CSc1cn(CC(=O)N(C(C)C)C(C)C)c2ccccc12` gave Pf growth 48h 1%, AMA1 RON2 block -22%, Pf growth 96h 10µM* and SARS PLpro yeast -1%.
`CCC(C)(C)NC(=O)c1cc(C(=O)OC)cc([N+](=O)[O-])c1` gave AMA1 RON2 block -11%, Pf growth 96h 6% and SARS PLpro yeast 4%[6.58 µM].
Cc1nn(C)c(C)c1NS(=O)(=O)c1ccc(Cl)s1 was read as AMA1 RON2 block 1% and SARS PLpro yeast -2%.
`CSc1ccccc1-c1n[nH]c(=S)o1` gave Pf growth 48h 13µM*, AMA1 RON2 block 37%, Pf growth 96h 38% and SARS PLpro yeast 0%.
Screening Oc1ccc(Cl)cc1CNCc1ccc(Cl)cc1 returned Pf growth 48h 3.7µM*, AMA1 RON2 block 37%, Pf growth 96h 5.9µM* and SARS PLpro yeast 10%.
For O=C1C=C(c2cc(F)ccc2F)C[C@@H](c2ccc(Cl)cc2)C1 the results were Pf growth 48h 3.7µM*, AMA1 RON2 block -2%, Pf growth 96h inconclusive and SARS PLpro yeast -1%.
Cc1[nH]nc(S(=O)CC(=O)O)c1[N+](=O)[O-] (stereo unspecified) was read as Pf growth 48h inconclusive, AMA1 RON2 block 7%, Pf growth 96h 16% and SARS PLpro yeast 0%.
`O=c1cc(CN2CCN(Cc3ccccc3)CC2)c2cc(O)ccc2o1` gave Pf growth 48h -24%, AMA1 RON2 block -2%, Pf growth 96h inconclusive and SARS PLpro yeast 3%.
COc1ccc(-n2cccc2/C=C/[N+](=O)[O-])cc1 was read as Pf growth 48h inconclusive, AMA1 RON2 block -14%, Pf growth 96h 3.3µM* and SARS PLpro yeast -135%.
Screening C=CCNc1nc(Nc2ccc(-c3nc4ccccc4o3)cc2)nc(N2CCOCC2)n1 returned AMA1 RON2 block 7%, Pf growth 96h 4.7µM* and SARS PLpro yeast 1%.
For O=C(CN1CCN(S(=O)(=O)c2ccccc2[N+](=O)[O-])CC1)NC(=O)NCc1ccco1 the results were Pf growth 48h 0%, AMA1 RON2 block -8%, Pf growth 96h -24% and SARS PLpro yeast -1%.
